The target of test [1] is Cytochrome P450 2D6 (Homo sapiens) (UniProt P10635). The test is described as follows: Cytochrome P450 Family 2 Subfamily D Member 6 (CYP2D6) small molecule antagonists: luciferase reporter qHTS assay (AID 1671196). Also: nearly all actives have a fitted effect of over 50% in size. The procedure, abridged: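 Quantitative HTS of Tox21 chemicals against CYP2D6 using a luminescent proluciferin substrate. After NADPH addition, 1 h room-temperature reaction; luminescence recorded 20 min post detection reagent.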

Test [2] concerns the target Cytochrome P450 2C19 (Homo sapiens) (UniProt P33261). The test is described as follows: Cytochrome P450 Family 2 Subfamily C Member 19 (CYP2C19) small molecule antagonists: luciferase reporter qHTS assay (AID 1671197). Also: nearly all actives have a fitted effect of over 65% in size. The procedure, abridged:
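Enzyme-substrate mix with proluciferin substrate (P450-Glo CYP2C19 system) preincubated with compounds 10 min at room temperature; NADPH regeneration solution added, 37C for 1 h; detection reagent stops reaction, luminescence read after 20 min. Ketoconazole positive control.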

Test [3] addresses Cytochrome P450 2C9 (Homo sapiens) (UniProt P11712). Briefly: Cytochrome P450 Family 2 Subfamily C Member 9 (CYP2C9) small molecule antagonists: luciferase reporter qHTS assay (AID 1671198). Also: nearly all actives have a fitted effect of over 50% in size. The procedure, abridged: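 CYP2C9 activity was measured with a P450-Glo proluciferin substrate. Enzyme–substrate mix was held with compound for 10 min at room temperature, then NADPH regeneration solution was added for 1 h at 37C. Luciferin product was read as luminescence.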
On the technique in general: In a reporter assay the amount or activity of a reporter protein is the signal.

Test [4] deals with Cytochrome P450 1A2 (Homo sapiens) (UniProt P05177). The test is described as follows: Cytochrome P450 Family 1 Subfamily A Member 2 (CYP1A2) small molecule antagonists: luciferase reporter qHTS assay (AID 1671199). Also: nearly all actives have a fitted effect of over 50% in size. The procedure, abridged: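 Quantitative high-throughput format using the P450-Glo CYP1A2 system. Reaction initiated by NADPH regeneration solution, 1 h at room temperature, then stopped with detection reagent; luminescence measured 20 min later.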

Test [5] addresses Voltage-gated inwardly rectifying potassium channel KCNH2 (Homo sapiens) (UniProt Q12809). The test is described as follows: Human Ether-a-go-go-Related Gene (hERG) channel small molecule antagonists: fluorescence cell-based qHTS assay (AID 1671200). Also: nearly all actives have a fitted effect of over 50% in size. In a few lines:
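First, 1000 cells per well are seeded and cultured overnight at 37 C. Next, FluxOR II dye is loaded for 1 h at room temperature, protected from light. After 10 more minutes, stimulus is added and fluorescence is read.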
For orientation: Block of hERG is tested as a sign of cardiac risk.

Test [6] concerns the target Cytochrome P450 3A4 (Homo sapiens) (UniProt P08684). Briefly: Cytochrome P450 Family 3 Subfamily A Member 4 (CYP3A4) small molecule antagonists: luciferase reporter qHTS assay (AID 1671201). Also: nearly all actives have a fitted effect of over 50% in size. In a few lines:
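Enzyme and proluciferin substrate are mixed with test chemicals for 10 min, then NADPH regeneration system drives turnover for 1 h at room temperature. A detection reagent halts the reaction; luminescence after 20 min gives relative activity.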

Results filed as inconclusive are left out. Active and inactive are the calls of the source. Calls follow the shape of the dose curve; as a rule, active = well fitted curve in the direction sought with a large enough effect in the repeat runs; inconclusive = weak or mixed curves; inactive = no such curve, though single readings can be large; an effect the other way counts as inactive or inconclusive.
Potency is read from the fitted curve at half-maximal effect.

Cytochrome P450 2C19 (Homo sapiens), sequence (P33261 whole entry, looked up): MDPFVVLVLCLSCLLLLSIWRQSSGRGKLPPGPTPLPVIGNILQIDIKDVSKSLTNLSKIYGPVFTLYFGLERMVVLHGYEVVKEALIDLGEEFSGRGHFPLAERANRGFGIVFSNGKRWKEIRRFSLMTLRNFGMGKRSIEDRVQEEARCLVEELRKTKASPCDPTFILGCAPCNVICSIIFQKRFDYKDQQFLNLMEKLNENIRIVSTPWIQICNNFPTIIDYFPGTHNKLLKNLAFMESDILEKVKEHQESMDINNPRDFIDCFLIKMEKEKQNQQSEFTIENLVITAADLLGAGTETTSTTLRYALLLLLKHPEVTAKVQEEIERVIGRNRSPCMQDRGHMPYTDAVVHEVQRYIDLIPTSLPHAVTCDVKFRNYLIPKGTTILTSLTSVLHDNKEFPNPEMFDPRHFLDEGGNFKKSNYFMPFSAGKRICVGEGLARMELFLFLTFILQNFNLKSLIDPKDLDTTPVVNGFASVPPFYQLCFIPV
Cytochrome P450 3A4 (Homo sapiens), sequence (P08684 whole entry, looked up): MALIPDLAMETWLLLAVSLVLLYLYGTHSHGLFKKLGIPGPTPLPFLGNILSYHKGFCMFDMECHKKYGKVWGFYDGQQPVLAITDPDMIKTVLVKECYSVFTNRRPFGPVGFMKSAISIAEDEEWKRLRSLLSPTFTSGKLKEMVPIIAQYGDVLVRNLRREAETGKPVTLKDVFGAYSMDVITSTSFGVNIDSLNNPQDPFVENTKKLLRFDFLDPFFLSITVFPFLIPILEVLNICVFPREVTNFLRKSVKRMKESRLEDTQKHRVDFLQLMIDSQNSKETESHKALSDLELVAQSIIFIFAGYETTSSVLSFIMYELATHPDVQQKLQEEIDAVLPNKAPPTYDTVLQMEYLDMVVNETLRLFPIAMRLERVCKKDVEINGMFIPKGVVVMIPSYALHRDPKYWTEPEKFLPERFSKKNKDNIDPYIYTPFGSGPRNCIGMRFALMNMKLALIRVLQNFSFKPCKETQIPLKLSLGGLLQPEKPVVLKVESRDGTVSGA
Voltage-gated inwardly rectifying potassium channel KCNH2 (Homo sapiens), sequence (Q12809 whole entry, looked up): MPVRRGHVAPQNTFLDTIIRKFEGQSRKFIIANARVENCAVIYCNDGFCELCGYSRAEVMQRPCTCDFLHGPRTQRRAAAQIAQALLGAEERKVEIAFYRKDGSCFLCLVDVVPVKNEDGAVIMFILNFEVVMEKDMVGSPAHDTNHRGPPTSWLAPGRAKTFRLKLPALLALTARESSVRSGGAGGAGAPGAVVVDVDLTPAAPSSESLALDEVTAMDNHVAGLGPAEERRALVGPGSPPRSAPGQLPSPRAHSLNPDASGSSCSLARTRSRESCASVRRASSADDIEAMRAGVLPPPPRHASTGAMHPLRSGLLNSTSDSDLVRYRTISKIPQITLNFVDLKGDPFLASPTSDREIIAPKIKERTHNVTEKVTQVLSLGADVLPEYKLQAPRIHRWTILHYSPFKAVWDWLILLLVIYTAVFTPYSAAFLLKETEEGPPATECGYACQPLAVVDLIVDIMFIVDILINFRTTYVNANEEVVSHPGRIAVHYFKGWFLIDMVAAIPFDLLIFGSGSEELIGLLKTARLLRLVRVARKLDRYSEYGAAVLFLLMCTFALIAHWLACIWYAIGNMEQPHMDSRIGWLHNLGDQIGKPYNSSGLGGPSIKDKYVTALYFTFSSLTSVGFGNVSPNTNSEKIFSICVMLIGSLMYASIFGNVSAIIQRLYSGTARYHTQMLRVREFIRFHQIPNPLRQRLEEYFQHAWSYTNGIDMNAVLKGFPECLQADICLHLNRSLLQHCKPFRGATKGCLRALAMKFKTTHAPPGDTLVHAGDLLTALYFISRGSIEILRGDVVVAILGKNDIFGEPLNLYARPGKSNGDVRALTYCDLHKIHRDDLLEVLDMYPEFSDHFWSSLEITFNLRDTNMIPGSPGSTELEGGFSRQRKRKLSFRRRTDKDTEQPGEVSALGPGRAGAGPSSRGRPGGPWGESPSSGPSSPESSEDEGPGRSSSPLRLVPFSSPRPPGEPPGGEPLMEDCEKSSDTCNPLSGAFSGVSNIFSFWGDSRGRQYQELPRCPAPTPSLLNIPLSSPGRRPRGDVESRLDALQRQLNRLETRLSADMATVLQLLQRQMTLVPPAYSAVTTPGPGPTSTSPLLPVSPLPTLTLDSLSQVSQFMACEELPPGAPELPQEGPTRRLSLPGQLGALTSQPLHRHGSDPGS
Cytochrome P450 2C9 (Homo sapiens), sequence (P11712 whole entry, looked up): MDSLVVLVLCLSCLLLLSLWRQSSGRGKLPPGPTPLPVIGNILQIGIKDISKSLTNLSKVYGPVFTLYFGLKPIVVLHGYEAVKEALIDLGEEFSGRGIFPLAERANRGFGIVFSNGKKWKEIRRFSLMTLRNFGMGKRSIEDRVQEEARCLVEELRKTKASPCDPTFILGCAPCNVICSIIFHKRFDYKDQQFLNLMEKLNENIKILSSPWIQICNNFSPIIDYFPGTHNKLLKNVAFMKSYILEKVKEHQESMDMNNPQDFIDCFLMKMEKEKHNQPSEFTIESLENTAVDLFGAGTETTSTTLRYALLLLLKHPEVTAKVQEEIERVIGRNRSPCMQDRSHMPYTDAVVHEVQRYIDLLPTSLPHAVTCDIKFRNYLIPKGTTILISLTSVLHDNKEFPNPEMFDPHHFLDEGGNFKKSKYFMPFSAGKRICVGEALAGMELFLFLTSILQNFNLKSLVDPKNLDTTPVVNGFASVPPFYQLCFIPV
Cytochrome P450 2D6 (Homo sapiens), sequence (P10635 whole entry, looked up): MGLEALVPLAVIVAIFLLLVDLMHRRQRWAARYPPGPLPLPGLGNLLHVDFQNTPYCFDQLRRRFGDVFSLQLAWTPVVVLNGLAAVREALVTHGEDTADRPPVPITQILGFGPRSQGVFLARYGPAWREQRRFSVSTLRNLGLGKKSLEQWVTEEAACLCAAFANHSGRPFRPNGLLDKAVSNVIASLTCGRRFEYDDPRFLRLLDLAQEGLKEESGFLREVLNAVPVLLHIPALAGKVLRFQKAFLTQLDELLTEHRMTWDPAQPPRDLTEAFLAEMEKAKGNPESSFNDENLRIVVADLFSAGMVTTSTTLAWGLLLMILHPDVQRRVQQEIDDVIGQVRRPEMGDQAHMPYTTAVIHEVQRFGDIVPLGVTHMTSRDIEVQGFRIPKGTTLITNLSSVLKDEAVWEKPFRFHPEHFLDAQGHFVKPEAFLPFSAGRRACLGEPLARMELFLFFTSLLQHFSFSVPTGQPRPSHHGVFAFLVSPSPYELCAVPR
Cytochrome P450 1A2 (Homo sapiens), sequence (P05177 whole entry, looked up): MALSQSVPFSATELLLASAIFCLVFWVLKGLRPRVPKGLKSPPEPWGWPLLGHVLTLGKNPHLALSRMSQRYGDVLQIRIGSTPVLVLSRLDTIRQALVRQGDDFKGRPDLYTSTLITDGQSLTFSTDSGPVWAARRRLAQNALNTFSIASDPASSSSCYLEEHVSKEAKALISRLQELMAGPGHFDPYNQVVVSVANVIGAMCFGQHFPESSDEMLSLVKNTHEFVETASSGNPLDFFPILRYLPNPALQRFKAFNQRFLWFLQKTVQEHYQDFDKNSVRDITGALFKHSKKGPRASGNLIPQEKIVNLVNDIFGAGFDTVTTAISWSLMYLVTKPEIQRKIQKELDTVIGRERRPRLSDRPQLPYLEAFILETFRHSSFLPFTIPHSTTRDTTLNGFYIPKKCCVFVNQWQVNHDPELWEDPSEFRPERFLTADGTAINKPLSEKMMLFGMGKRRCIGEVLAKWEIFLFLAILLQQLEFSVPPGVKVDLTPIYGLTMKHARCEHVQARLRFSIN

For `Cc1ccc2nc(N)[nH]c(=O)c2c1Sc1ccncc1`, the Potency in test [1] was 15.5 µM (active); in test [2], 1.55 µM (active); in test [3] it was 5.49 µM (active); in test [4] it was 2.88 µM (active).

With `CCC(CO)(CO)CO`, the Potency result in test [1], in test [2], in test [3], in test [4], in test [5] and in test [6] was “inactive” throughout.

As to `Cc1ccc(N(CC2=NCCN2)c2cccc(O)c2)cc1`, the Potency was 0.776 µM (active) in test [1] and 17.4 µM (active) in test [2]. The Potency result in test [3] and in test [4] was “inactive” throughout.

Regarding `C=C(C)C(=O)OCCC(F)(F)C(F)(F)C(F)(F)C(F)(F)C(F)(F)C(F)(F)F`, the Potency entry in test [1], in test [2], in test [3], in test [4] and in test [5] was “inactive” each time.

In the case of `CC(C)(O)c1coc(S(=O)(=O)NC(=O)Nc2c3c(cc4c2CCC4)CCC3)c1`, the Potency result in test [1] and in test [5] was “inactive” in each case. Further, the results for the Potency in test [2], in test [3] and in test [4] were 35.6 µM (active), 25.2 µM (active) and 17.8 µM (active), respectively.

Regarding `CCN(CC)c1ccc(C(=C2C=CC(=[N+](CC)CC)C=C2)c2ccc(S(=O)(=O)O)cc2S(=O)(=O)[O-])cc1`, the Potency is 20 µM (active) in test [1]; 17.8 µM (active) in test [2]; 14.2 µM (active) in test [3]; 10 µM (active) in test [4]; 8.94 µM (active) in test [6]. Besides, the Potency result in test [5] was “inactive”.

For `CC(C)(C)C(O)/C=C/c1ccc2c(c1)OCO2` (configuration not stated), the Potency in test [1] is 27.5 µM (active); in test [2], 3.89 µM (active); in test [3] it was 3.89 µM (active); in test [4], 5.75 µM (active). In addition, the Potency entry in test [5] is “inactive”.

As to `O=C(c1ccccc1)c1ccc(O)cc1`, the figures for the Potency in test [1], in test [2] and in test [4] were 40.4 µM (active), 40.4 µM (active) and 32.1 µM (active), respectively. The Potency entry in test [3] was “inactive”.

For `CCC(CO)(CO)[N+](=O)[O-]`, the Potency entry in test [1], in test [2], in test [3], in test [4] and in test [5] was “inactive” each time.

`O=[N+]([O-])c1ccc2ncccc2c1`: the Potency is 31.8 µM (active) in test [1], 40 µM (active) in test [2] and 1.59 µM (active) in test [4]. Moreover, the Potency result in test [3] and in test [5] was “inactive” throughout.

As to `CCN(CC)CCOc1ccccc1C(=O)CCc1ccccc1`, the results for the Potency in test [1], in test [4] and in test [5] were 0.692 µM (active), 7.76 µM (active) and 3.38 µM (active), respectively. The Potency entry in test [2] and in test [3] was “inactive” each time.

With `Cc1ccc(N(CCO)CCO)cc1`, the Potency result in test [1], in test [5] and in test [6] was “inactive” throughout. The Potency was 17.8 µM (active) in test [2], 39.9 µM (active) in test [3] and 31.7 µM (active) in test [4].

As for `COc1ccc(-n2nc(C(F)F)cc2-c2ccc(S(C)=O)cc2)cc1` (configuration not stated), the Potency in test [1] was 35.6 µM (active); in test [2] it was 2 µM (active); in test [3] it was 31.7 µM (active); in test [4], 31.7 µM (active); in test [6] it was 31.7 µM (active). For the same compound, the Potency result in test [5] is “inactive”.

For the compound `O=C(O)c1cc(Cl)cc(Cl)c1O`, the Potency entry in test [1], in test [2], in test [5] and in test [6] was “inactive” each time. For the same compound, the Potency in test [3] is 28.3 µM (active).

Take `Oc1ccc2c(c1)Cc1ccccc1-2`: the Potency entry in test [1], in test [5] and in test [6] was “inactive” each time. Further, the Potency is 28.3 µM (active) in test [2], 35.6 µM (active) in test [3] and 3.56 µM (active) in test [4].

In the case of `CC(=O)OCCC(C)CC(C)(C)C` (configuration not stated), in test [1], the Potency was 71 µM (active). Besides, the Potency result in test [2], in test [3], in test [4], in test [5] and in test [6] was “inactive” each time.

For `CCOCCC(=O)OCC`, the Potency entry in test [1], in test [2], in test [3], in test [5] and in test [6] was “inactive” throughout.

Regarding `CC(=O)Oc1cccc(O)c1`, the Potency result in test [1], in test [2], in test [3] and in test [5] was “inactive” each time.

For `O=CNNC=O`, the Potency result in test [1], in test [2], in test [3], in test [4], in test [5] and in test [6] was “inactive” each time.

With `CC[C@H]1OC(=O)[C@H](C)[C@@H](O[C@H]2C[C@@](C)(OC)[C@@H](O)[C@H](C)O2)[C@H](C)[C@@H](O[C@@H]2O[C@H](C)C[C@H](N(C)C)[C@H]2O)[C@](C)(O)C[C@@H](C)/C(=N\OCOCCOC)[C@H](C)[C@@H](O)[C@]1(C)O`, the Potency entry in test [1], in test [2], in test [3], in test [4] and in test [5] was “inactive” in each case. The Potency in test [6] is 3.33 µM (active).

As for `CCCCCCC(CO)CCCC` (configuration not stated), the Potency entry in test [1], in test [2], in test [3], in test [4] and in test [6] was “inactive” throughout.

Take `CCc1ccc(C)cc1`: the Potency result in test [1], in test [2], in test [3], in test [4] and in test [6] was “inactive” in each case.

Turning to `Nc1ccn([C@H]2CS[C@@H](CO)O2)c(=O)n1`, the Potency entry in test [1], in test [2], in test [3], in test [4], in test [5] and in test [6] was “inactive” throughout.

Take `O=c1[nH]c2cc(C(F)(F)F)c(N3CCOCC3)cc2n(CP(=O)(O)O)c1=O`: the Potency entry in test [1], in test [2], in test [3], in test [4], in test [5] and in test [6] was “inactive” each time.

For `CC(C)C(=O)OCCOc1ccccc1`, the Potency entry in test [1] and in test [6] was “inactive” throughout. The Potency in test [2] was 39.9 µM (active); in test [3], 39.9 µM (active); in test [4] it was 31.7 µM (active).

On to `CC(=O)OCCC1CCCCC1`, for which the Potency result in test [1], in test [2], in test [3], in test [5] and in test [6] was “inactive” in each case.

Turning to `CCCCCCCCCCCCCCCCCC(=O)OCC(CC)CCCC` (configuration not stated), the Potency entry in test [1], in test [2], in test [3] and in test [5] was “inactive” in each case.

Turning to `Oc1cccc2[nH]ccc12`, the Potency in test [1] and in test [3] was 15.5 µM (active) in each case. The Potency entry in test [2], in test [4], in test [5] and in test [6] was “inactive” in each case.

As for `C1=CCC2CC=CC2C1` (configuration not stated), the Potency entry in test [1], in test [3] and in test [5] was “inactive” throughout. The Potency in test [2] is 70.9 µM (active).

On to `COc1ccc(C(=O)NCc2ccc(OCCN(C)C)cc2)cc1OC`, for which the Potency entry in test [1], in test [2], in test [3], in test [4], in test [5] and in test [6] was “inactive” in each case.

`O=S(=O)(O)CO`: the Potency entry in test [1], in test [3] and in test [6] was “inactive” each time. For the same compound, the Potency is 35.1 µM (active) in test [2] and 31.3 µM (active) in test [4].

Turning to `N[C@@H](Cc1cc(I)c(O)c(I)c1)C(=O)O`, the Potency entry in test [1], in test [2], in test [4], in test [5] and in test [6] was “inactive” throughout. In addition, the Potency in test [3] was 38.9 µM (active).

The values are drawn from PubChem BioAssay (Tox21).
